JMJD2A Tudor: blocks the human JMJD2A Tudor domain. Potency, µM (top dose mostly 114 µM), without a hit: at the top dose activity change, negative = inhibition, most hits filed as inhibitors. O75164. AlphaScreen JMJD2A-Tudor / H3K4me3 peptide binding. hit rate 4.4% among 390,000; also: % is scaled to controls: 0 for no effect and ±100 for the full control effect; nearly all actives have a fitted effect of over 50% in size
HP1b chromo inh: inhibitors of HP1-beta chromodomain binding to methylated histone tails. P83916. AlphaScreen HP1-beta / biotin-H3K9me3 peptide binding. Potency, µM (series often up to 114 µM), inactives show at the highest dose activity change, negative = inhibition, usual class: inhibitors. hit rate 0.56% among 390,000; also: nearly all actives have a fitted effect of over 70% in size
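Compound inhibition of the preformed complex between 50 nM HP1-beta and 50 nM biotinylated H3K9me3 peptide was read by AlphaScreen. Buffer was PBS pH 7.4 with 0.01% Tween-20. Incubations ran 30 min at room temperature, with 10 ug/mL donor/acceptor beads.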
PLK1 PBD inh: inhibitors of human PLK1 polo-box domain binding; P53350; Plk1 PBD binding of FITC phosphopeptide, fluorescence polarization; Potency, µM, inactives show max response, negative = inhibition, hits mostly inhibitors; AID 720504; hit rate 2.8% among 360,000; also: series mostly up to about 57 µM; % is scaled to controls: 0 for no effect and ±100 for the full control effect; nearly all actives have a fitted effect of over 65% in size
Target sequence (P53350 whole entry, looked up, the tested form may be a part): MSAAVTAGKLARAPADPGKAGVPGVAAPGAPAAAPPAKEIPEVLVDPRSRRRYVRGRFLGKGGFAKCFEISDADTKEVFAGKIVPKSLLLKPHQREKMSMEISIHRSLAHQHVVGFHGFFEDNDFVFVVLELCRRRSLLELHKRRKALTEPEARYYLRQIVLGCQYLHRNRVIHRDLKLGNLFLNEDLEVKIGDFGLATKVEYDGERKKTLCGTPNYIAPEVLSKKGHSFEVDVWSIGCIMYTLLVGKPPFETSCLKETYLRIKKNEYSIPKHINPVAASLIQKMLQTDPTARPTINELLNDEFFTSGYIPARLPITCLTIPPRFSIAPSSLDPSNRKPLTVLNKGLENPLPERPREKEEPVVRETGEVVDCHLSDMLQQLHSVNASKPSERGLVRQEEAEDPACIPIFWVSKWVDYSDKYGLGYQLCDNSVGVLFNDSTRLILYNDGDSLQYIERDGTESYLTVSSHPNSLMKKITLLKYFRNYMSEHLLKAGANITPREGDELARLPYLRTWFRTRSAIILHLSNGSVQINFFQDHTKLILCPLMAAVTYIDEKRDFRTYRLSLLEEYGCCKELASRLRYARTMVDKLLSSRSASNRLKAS
Sfp PPTase inh: Sfp phosphopantetheinyl transferase inhibition; AID 1490; Q9F4F7; Potency, µM, without a hit: largest response in the series, negative = inhibition, hits mostly inhibitors; Biochemical Sfp PPTase activity, qHTS; hit rate 3.5% among 310,000;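 also: the enzyme is Sfp with the accession as filed and its product quenches rhodamine fluorescence; 0% = enzyme reaction without inhibitor and -100% = no enzyme wells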
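Reaction rates are the 30-min fluorescence difference (ex 525, em 598 nm) in wells containing 15 nM Sfp, 5 uM rhodamine-CoA and 12.5 uM BHQ-2-YbbR at pH 7.6 with 10 mM MgCl2.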
BAZ2B block: inhibitors of human BAZ2B bromodomain; hit rate 4.4% among 360,000; AlphaScreen BAZ2B-H3K14Ac peptide displacement; Potency, µM (top dose mostly 114 µM), for the others: top-dose activity change, negative = inhibition, usual class: inhibitors; also: % is scaled to controls: 0 for no effect and ±100 for the full control effect; nearly all actives have a fitted effect of over 60% in size
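Protein-peptide AlphaScreen: BAZ2B 50 nM, b-H3K14Ac 50 nM, 1x PBS pH 7.4 + 0.01% Tween-20. Preincubation 30 min RT; cpd 30 min RT (top 110 uM); beads 20 min RT, light-protected.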
G9a block: blocks human histone lysine methyltransferase G9a. hit rate 8.8% among 350,000. Q96KQ7. Potency, µM (series often up to 102 µM), inactives show at the top dose activity, negative = inhibition, hits mostly inhibitors. G9a H3K9 monomethylation, AlphaScreen, 2 h; also: % is scaled to controls: 0 for no effect and ±100 for the full control effect; nearly all actives have a fitted effect of over 75% in size
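G9a (20 nM) preincubated 15 min RT with compounds, then 500 nM biotinylated H3K9 peptide and 20 uM SAM added; 2 h RT reaction. Monomethyl-H3K9 product detected by AlphaScreen with anti-H3K9me1 antibody, streptavidin donor and anti-rabbit IgG acceptor beads.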
* hit, by the source's call; u = inconclusive; x = no result given; [ ] = another dose, or the depositor's remark. In the library only some 12% were active in any assay of this set; here they are far more common. Calls follow the shape of the dose curve; as a rule, active = well fitted curve in the direction sought with a large enough effect; inconclusive = small, poorly fitted or top-dose-only effect, or another doubt; inactive = no such curve, though single readings can be large; an effect the other way counts as inactive or inconclusive. Potency is read from the fitted curve at half-maximal effect.

SMILES	JMJD2A Tudor	HP1b chromo inh	PLK1 PBD inh	Sfp PPTase inh	BAZ2B block	G9a block
O=C(c1cc(-c2ccco2)nc2ccccc12)N1CCCC(C(F)(F)F)C1 (stereo not given)	40µM*	-18%	u	x	50µM*	13%[12.7 µM]
O=C(O)c1cccc(NS(=O)(=O)c2ccc3c(c2)C(=O)c2ccccc2C3=O)c1	-11%	23%	-6%	-10%	u	x
c1ccc(-c2c3ccccc3nc3[nH]c4ccccc4c23)cc1	-8%	56%	-12%	-7%	4%	89µM*
CN1C(=O)C2(c3ccccc31)N(c1ccccc1)C(=O)CS2(=O)=O (stereo not given)	-11%	30%	x	x	8%[57.1 µM]	-9%[59 µM]
CC(O)CNCCCCOc1ccc(OCc2ccccc2)cc1 (stereo not given)	-22%	12%	4%	1%	u	15%[59 µM]
O=C1c2oc3ccccc3c(=O)c2C(c2cccnc2)N1Cc1ccco1 (stereo not given)	1%	32%	-14%	-20%	9%	25µM*
CCn1nc(NC(=O)c2ccncc2)c2cc3ccc(C)cc3nc21	-13%	57%	-8%	10%	4%	1%
CC(C)Oc1ccc(CNC(=O)C2CCN(c3nc4ccccc4nc3C(F)(F)F)CC2)cc1	-6%	31%	x	x	0%	3%[59 µM]
CCOc1ccc(C(=O)N2CCN(CC(=O)N3CCCC3)CC2)cc1OCC	u	33%	-3%	x	5%	13%[2.33 µM]
CCCC(=O)NC(=S)Nc1ccccc1C(=O)OC	-16%[11.4 µM]	-8%	30µM*	u	9%[57.1 µM]	40µM*
O=C(CCN1C(=O)/C(=C/c2ccccc2F)SC1=S)NCCCn1ccnc1	u	-7%	-19%	-12%	40µM*	x
O=C(NCC(c1cccs1)N1CCOCC1)c1ccccc1NS(=O)(=O)c1ccc(Cl)cc1 (stereo not given)	-19%	12%	-8%	17%	-1%	71µM*
CCOc1ccc(N=CNc2ccc(OCC)cc2)cc1	u	5%	-2%	6%	u	-7%
COc1ccc(CNC(=O)c2ccc(Cn3c(=O)c4cccn4c4cccnc43)cc2)c(OC)c1	1%	29%	x	x	-13%	4%[59 µM]
Cc1ccc(-c2cc(C(=O)Nc3ccc(S(=O)(=O)Nc4nccs4)cc3)c3ccccc3n2)c(C)c1	u	u	5.3µM*	20µM*	u	28µM*
OC(C#CCN1CCCCC1)(c1ccccc1)c1ccccc1	-11%	23%	-5%	12%	-24%	18%
O=C(OCc1nnc(-c2ccccc2)o1)c1cc(S(=O)(=O)N2CCOCC2)c(Cl)cc1Cl	u	-19%	3µM*	2%	-2%	-1%[12.7 µM]
COc1ccc(-n2c(Cc3cccn3C)nnc2SCC(=O)Nc2cccc(OC)c2)cc1	-34%	11%	-1%	-12%	u	50µM*
CC1CCc2c(sc(NC(=O)C3c4ccccc4Oc4ccccc43)c2C(N)=O)C1 (stereo not given)	-16%	23%	-2%	-12%	9%	1%[59 µM]
CCN=c1scc(-c2cccs2)n1/N=C/c1cc(OC)ccc1O	40µM*	14µM*	-6%	u	13µM*	u
COc1ccc(-c2ccc(CCC(=O)O)n2-c2ccccc2OC)cc1	-13%	18%	0%	-12%	u	u
COc1ccccc1N1CCN(C2CCN(C(=O)c3ccc(F)cc3)CC2)CC1	-5%[57.1 µM]	21%	-9%	6%	-5%	11%[59 µM]
CCOC(=O)c1ccc(Nc2nc3nonc3nc2Nc2cccc(C)c2C)cc1	u	-1%	x	x	22µM*	-50%[59 µM]
O=[N+]([O-])c1cccc(CNc2ccc3c(c2)CCC3)c1	1.4µM*	40µM*	0%	u	20µM*	13µM*
CCCc1cc(=O)[nH]c2nnc(SCC(=O)Nc3nnc(CC)s3)n12	25µM*	7%	-9%	x	6%	-8%[12.7 µM]
SMILES	JMJD2A Tudor	HP1b chromo inh	PLK1 PBD inh	Sfp PPTase inh	BAZ2B block	G9a block
O=C(Nc1cccc(C(F)(F)F)c1)Nc1cc(Cl)ccc1C(=O)O	x	x	x	10%	x	x
CCOC(=O)c1c(C)c(-c2ccccc2)n(CC(=O)NCCc2cccc(C)c2)c1C	-20%	4%	x	x	-1%	4%[59 µM]
Cc1ccc(O)c(NC(=O)CSc2n[nH]c(-c3ccccc3)n2)c1	-24%	22%	-5%	12%	-27%	9%
Cc1ccc(Cn2cc(S(=O)(=O)c3ccc(C(C)C)cc3)c(=O)c3cc4c(cc32)OCO4)cc1	-31%	9%	-10%	u	-1%	45µM*
O=C(O)c1cc(-c2ccccc2)n[nH]1	-6%	50%	x	-1%	8%	13%[59 µM]
CN(C)S(=O)(=O)c1cccc(-c2csc(N/N=C/c3ccco3)n2)c1	u	u	-19%	14µM*	35µM*	-15%[12.7 µM]
Cc1cccc(NC(=O)C(NS(=O)(=O)c2ccc3c(c2)CCC(=O)N3)c2ccccc2)n1 (stereo not given)	u	25%	13µM*	-29%	1%	22µM*
COc1ccc(Br)c(C(=O)N(C)CC(=O)Nc2ccc(N3CCOCC3)cc2)c1	-16%	4%	-7%	x	1%	20µM*
CC(C)(C)OC(=O)N1CCCC1C(=O)NC1COC2CC(n3cc(F)c(=O)[nH]c3=O)OC12 (stereo not given)	-11%	47%	x	10%	x	x
CSC(=NNC(=O)c1ccc(O)cc1)SC	-9%	10%	-9%	-7%	-2%	u
Cc1cc(C)cc(-n2c(SCC(N)=O)nc3c([nH]c4ccccc43)c2=O)c1	-16%	22%[57 µM]	x	x	-13%	3%[59 µM]
C=CCc1ccc(OCCOCCOc2ccc(C)cc2[N+](=O)[O-])c(OC)c1	-14%	51%	-11%	11%	5%	35%
COC(=O)c1ccc(/C=C2/SC(=S)N(CCCC(=O)Nc3ccccn3)C2=O)cc1	-14%	u	-14%	0%	-29%	-16%[59 µM]
C#CCOCCOCCOCCNc1nc(N2CCN(C(=O)[C@H]([C@@H](C)CC)n3cc([C@@H](N)Cc4ccc(O)cc4)nn3)CC2)nc(N2CCN(C(=O)[C@H](Cc3ccc(O)cc3)n3cc([C@@H](N)CC(C)C)nn3)CC2)n1	14µM*	8%	5%	19%	56µM*	u
COc1ccccc1C1CC(=O)Oc2c(C(C)C)ccc(C)c21 (stereo not given)	-14%	46%	-8%	0%	x	50%
COc1ccc(NC(=O)CS(=O)(=O)c2cccc(Cl)c2)cc1	u	11%	21µM*	7%	-16%	5%
CC1(C)CC(=O)C2=C(C1)OC(N)=C(C#N)C2c1ccc[nH]1 (stereo not given)	u	u	u	50µM*	u	u
CCN1CCN(c2ncc3c(n2)CCN(Cc2ccc(Br)s2)C3)CC1	-22%	38%	x	x	-30%	3%[12.7 µM]
C=CCNc1nc(C2(C)CC3(CC(C)(C)OC3=O)C(=O)O2)cs1 (stereo not given)	-13%	18%	-15%	5%	1%	40µM*
COC(=O)c1[nH]c2cc(OC)ccc2c1NC(=O)c1c(F)cccc1F	-17%	28%	-5%	-7%	-1%	-50%

Assay outcomes: PubChem, National Center for Advancing Translational Sciences (NCATS)
